Binding signal data for 7 sequences are collected here from publication PMC7862700, “An all-to-all approach to the identification of sequence-specific readers for epigenetic DNA modifications on cytosine”.

What all share (experiment): DAPPL (digital affinity profiling via proximity ligation, sequencing); 10 mM Tris-HCl pH 7.5, 50 mM NaCl, 1 mM DTT, 4% glycerol, room temperature, 30 min; GST-TFs on glutathione beads, 16-mer random dsDNA library, 0.1% formaldehyde crosslink after washing; high values mean tight binding
Common to all, as to details: protein: recombinant; tags: N-terminal GST; dsDNA, one strand shown

The target in test [1] is T1, FLI1 (Homo sapiens, UniProt Q01543 1-452).
T1 sequence: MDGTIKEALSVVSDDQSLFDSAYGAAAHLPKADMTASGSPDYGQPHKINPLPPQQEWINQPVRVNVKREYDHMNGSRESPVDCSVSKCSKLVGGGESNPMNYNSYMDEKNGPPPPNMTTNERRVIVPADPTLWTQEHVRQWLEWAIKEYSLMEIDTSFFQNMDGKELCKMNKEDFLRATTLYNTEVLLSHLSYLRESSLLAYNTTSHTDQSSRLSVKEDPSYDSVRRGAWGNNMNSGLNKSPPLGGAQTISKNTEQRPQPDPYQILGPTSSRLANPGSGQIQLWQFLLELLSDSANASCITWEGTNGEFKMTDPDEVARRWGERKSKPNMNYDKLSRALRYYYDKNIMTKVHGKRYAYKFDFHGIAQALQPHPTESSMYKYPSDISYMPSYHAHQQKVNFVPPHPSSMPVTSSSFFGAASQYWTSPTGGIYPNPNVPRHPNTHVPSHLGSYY
An outline of the steps: (§1)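 Human transcription factors fused to GST were expressed in yeast, captured on glutathione beads, given DNA barcodes and pooled with a GST-only negative control. Pools were incubated with 200 nmole of a 16-mer random double-stranded DNA library in Tris/NaCl/DTT/glycerol buffer at room temperature for 30 min. They were then washed, crosslinked with 0.1% formaldehyde, proximity-ligated (BsaI/T4 ligase, 1 h, 37 °C), PCR-amplified and sequenced on an Illumina NextSeq500. Binding signal is each 6-mer's read frequency for a factor divided by its frequency for the GST control.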

Test [2] addresses T2, ELK1 (Homo sapiens, UniProt P19419 1-428).
T2 sequence: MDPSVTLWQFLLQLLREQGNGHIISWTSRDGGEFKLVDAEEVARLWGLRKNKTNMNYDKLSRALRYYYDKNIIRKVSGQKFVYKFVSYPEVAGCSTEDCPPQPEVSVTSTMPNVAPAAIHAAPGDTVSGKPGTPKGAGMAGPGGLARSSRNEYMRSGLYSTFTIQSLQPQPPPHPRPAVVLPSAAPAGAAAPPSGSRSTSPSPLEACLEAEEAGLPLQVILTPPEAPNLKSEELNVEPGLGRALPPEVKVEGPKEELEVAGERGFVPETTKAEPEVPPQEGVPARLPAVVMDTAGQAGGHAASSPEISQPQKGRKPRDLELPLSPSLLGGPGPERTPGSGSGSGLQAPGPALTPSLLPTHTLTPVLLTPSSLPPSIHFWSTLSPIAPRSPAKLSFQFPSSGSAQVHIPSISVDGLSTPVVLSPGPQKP
In outline: as §1

For test [3], the target named is T3, GABPA (Homo sapiens, UniProt Q06546 1-454).
T3 sequence: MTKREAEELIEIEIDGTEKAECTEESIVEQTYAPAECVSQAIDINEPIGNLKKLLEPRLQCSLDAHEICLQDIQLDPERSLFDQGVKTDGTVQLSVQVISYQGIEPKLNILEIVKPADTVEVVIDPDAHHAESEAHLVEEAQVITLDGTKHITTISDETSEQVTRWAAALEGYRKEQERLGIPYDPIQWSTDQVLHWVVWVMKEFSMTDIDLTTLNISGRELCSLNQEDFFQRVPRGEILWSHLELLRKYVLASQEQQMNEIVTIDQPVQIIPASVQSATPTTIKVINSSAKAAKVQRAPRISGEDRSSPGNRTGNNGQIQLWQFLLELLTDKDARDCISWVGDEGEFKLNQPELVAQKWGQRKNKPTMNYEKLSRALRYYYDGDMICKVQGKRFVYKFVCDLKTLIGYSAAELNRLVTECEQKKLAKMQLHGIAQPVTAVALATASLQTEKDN
In outline:
as §1

In test [4] the target is T4, ERG (Homo sapiens, UniProt P11308 1-479).
T4 sequence: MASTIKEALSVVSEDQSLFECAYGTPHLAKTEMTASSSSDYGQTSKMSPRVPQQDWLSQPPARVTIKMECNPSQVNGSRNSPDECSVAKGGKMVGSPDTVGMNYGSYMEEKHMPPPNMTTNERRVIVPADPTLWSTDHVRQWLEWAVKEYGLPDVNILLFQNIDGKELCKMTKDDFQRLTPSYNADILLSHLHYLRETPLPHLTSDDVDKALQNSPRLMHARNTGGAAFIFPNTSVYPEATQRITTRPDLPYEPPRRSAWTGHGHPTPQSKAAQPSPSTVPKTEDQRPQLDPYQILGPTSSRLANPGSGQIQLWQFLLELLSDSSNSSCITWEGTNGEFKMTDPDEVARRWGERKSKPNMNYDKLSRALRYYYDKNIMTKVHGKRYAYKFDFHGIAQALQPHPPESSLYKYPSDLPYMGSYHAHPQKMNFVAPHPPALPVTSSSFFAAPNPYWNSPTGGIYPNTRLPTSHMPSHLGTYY
In outline: as §1

Test [5] has as its target ELF1 (Homo sapiens, UniProt P32519 1-619). An outline of the steps: as §1
Test [6] concerns the target T5, EHF (Homo sapiens, UniProt Q9NZC4 1-300).
T5 sequence: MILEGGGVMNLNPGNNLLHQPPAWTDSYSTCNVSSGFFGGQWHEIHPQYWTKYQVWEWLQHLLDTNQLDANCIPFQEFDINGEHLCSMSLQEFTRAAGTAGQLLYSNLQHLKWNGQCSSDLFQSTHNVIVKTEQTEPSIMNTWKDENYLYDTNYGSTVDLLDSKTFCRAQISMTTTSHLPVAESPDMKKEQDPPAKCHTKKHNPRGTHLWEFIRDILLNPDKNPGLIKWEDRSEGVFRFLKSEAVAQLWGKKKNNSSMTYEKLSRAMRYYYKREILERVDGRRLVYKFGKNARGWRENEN
In outline: as §1

For test [7], the target named is SPI1 (Homo sapiens, UniProt P17947 1-270). In outline: as §1
Test [8] deals with SPIB (Homo sapiens, UniProt Q01892 1-262). An outline of the steps:
as §1

In test [9] the target is T6, ELK3 (Homo sapiens, UniProt P41970 1-407).
T6 sequence: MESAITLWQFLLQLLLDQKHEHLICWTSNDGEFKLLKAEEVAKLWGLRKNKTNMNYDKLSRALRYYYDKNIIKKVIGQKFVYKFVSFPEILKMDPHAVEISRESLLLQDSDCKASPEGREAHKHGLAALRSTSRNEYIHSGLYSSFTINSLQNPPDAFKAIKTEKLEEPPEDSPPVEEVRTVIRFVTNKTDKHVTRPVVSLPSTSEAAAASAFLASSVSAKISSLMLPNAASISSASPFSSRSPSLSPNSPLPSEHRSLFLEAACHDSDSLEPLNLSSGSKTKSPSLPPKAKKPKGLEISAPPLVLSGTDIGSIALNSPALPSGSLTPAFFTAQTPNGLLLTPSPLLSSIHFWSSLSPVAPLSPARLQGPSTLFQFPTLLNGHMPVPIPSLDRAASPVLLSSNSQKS
In outline:
as §1

Sequence of SPIB (Q01892 whole entry): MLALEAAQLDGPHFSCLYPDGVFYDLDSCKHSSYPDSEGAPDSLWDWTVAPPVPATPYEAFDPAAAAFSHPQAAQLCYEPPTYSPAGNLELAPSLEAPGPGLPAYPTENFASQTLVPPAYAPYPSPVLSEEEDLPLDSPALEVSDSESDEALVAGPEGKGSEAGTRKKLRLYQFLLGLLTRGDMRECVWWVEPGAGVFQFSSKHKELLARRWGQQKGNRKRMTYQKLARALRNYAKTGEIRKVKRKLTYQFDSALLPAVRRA
Sequence of ELF1 (P32519 whole entry): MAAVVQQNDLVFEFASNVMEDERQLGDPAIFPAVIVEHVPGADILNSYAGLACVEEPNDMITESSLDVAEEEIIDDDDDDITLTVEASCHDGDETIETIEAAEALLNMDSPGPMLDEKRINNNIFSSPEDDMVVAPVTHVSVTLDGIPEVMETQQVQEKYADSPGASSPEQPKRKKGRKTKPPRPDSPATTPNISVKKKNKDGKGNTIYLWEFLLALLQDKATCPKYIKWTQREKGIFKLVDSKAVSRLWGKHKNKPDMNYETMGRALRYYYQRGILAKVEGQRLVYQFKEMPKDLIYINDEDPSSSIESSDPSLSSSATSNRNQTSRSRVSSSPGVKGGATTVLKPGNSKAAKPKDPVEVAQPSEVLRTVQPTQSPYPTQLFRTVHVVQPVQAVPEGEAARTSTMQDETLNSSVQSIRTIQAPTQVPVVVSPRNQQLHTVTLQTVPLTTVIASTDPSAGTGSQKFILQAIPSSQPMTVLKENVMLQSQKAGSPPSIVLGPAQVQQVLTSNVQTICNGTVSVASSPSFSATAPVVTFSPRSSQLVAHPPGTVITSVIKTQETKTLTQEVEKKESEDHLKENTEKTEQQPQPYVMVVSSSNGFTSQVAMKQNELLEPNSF

Regarding CTATCT, the binding signal was 1.26 fold enrichment (6-mer frequency, TF over GST control) in test [1]; 1.43 fold enrichment (6-mer frequency, TF over GST control) in [2]; 1.34 fold enrichment (6-mer frequency, TF over GST control) in [3]; 1.29 fold enrichment (6-mer frequency, TF over GST control) in test [4]; 1.34 fold enrichment (6-mer frequency, TF over GST control) in [5]; 1.54 fold enrichment (6-mer frequency, TF over GST control) in test [6]. Also, the binding signal was 1.42 fold enrichment (6-mer frequency, TF over GST control) in test [7]; 1.28 fold enrichment (6-mer frequency, TF over GST control) in test [8]; 1.48 fold enrichment (6-mer frequency, TF over GST control) in test [9].
With AAAACT, the binding signal in test [1] is 1.23 fold enrichment (6-mer frequency, TF over GST control); in test [2], 1.16 fold enrichment (6-mer frequency, TF over GST control); in [3], 1.15 fold enrichment (6-mer frequency, TF over GST control); in test [4], 1.17 fold enrichment (6-mer frequency, TF over GST control); in test [5] it was 1.25 fold enrichment (6-mer frequency, TF over GST control); in [6] it was 1.24 fold enrichment (6-mer frequency, TF over GST control). Also, the binding signal is 1.17 fold enrichment (6-mer frequency, TF over GST control) in test [7]; 1.23 fold enrichment (6-mer frequency, TF over GST control) in [8]; 1.19 fold enrichment (6-mer frequency, TF over GST control) in test [9].
With TGCTCC, the binding signal is 1.53 fold enrichment (6-mer frequency, TF over GST control) in test [1]; 1.41 fold enrichment (6-mer frequency, TF over GST control) in test [2]; 1.45 fold enrichment (6-mer frequency, TF over GST control) in test [3]; 1.37 fold enrichment (6-mer frequency, TF over GST control) in test [4]; 1.31 fold enrichment (6-mer frequency, TF over GST control) in [5]; 1.46 fold enrichment (6-mer frequency, TF over GST control) in test [6]. Also, the binding signal was 1.38 fold enrichment (6-mer frequency, TF over GST control) in [7]; 1.41 fold enrichment (6-mer frequency, TF over GST control) in test [8]; 1.38 fold enrichment (6-mer frequency, TF over GST control) in [9].
Consider CGCTTT, for which the binding signal was 1.31 fold enrichment (6-mer frequency, TF over GST control) in test [1]; 1.1 fold enrichment (6-mer frequency, TF over GST control) in test [2]; 1.32 fold enrichment (6-mer frequency, TF over GST control) in test [3]; 1.15 fold enrichment (6-mer frequency, TF over GST control) in [4]; 1.18 fold enrichment (6-mer frequency, TF over GST control) in [5]; 1.19 fold enrichment (6-mer frequency, TF over GST control) in test [6]. Besides, the binding signal in test [7] is 1.59 fold enrichment (6-mer frequency, TF over GST control); in test [8], 1.4 fold enrichment (6-mer frequency, TF over GST control); in test [9], 1.31 fold enrichment (6-mer frequency, TF over GST control).
For the sequence GCTGAT, the binding signal in test [1] was 1.11 fold enrichment (6-mer frequency, TF over GST control); in [2] it was 1.1 fold enrichment (6-mer frequency, TF over GST control); in test [3], 1.18 fold enrichment (6-mer frequency, TF over GST control); in [4], 1.1 fold enrichment (6-mer frequency, TF over GST control); in [5] it was 1.22 fold enrichment (6-mer frequency, TF over GST control); in test [6], 1.33 fold enrichment (6-mer frequency, TF over GST control). Also, the binding signal in [7] was 1.08 fold enrichment (6-mer frequency, TF over GST control); in [8], 1.11 fold enrichment (6-mer frequency, TF over GST control); in test [9] it was 1.33 fold enrichment (6-mer frequency, TF over GST control).
With GATCCT, the binding signal in test [1] is 1.28 fold enrichment (6-mer frequency, TF over GST control); in test [2], 1.2 fold enrichment (6-mer frequency, TF over GST control); in test [3] it was 1.3 fold enrichment (6-mer frequency, TF over GST control); in test [4] it was 1.38 fold enrichment (6-mer frequency, TF over GST control); in [5] it was 1.26 fold enrichment (6-mer frequency, TF over GST control); in test [6], 1.28 fold enrichment (6-mer frequency, TF over GST control). The binding signal in test [7] is 1.24 fold enrichment (6-mer frequency, TF over GST control); in test [8], 1.33 fold enrichment (6-mer frequency, TF over GST control); in [9] it was 1.31 fold enrichment (6-mer frequency, TF over GST control).
On to TCTTGA, for which the binding signal in [1] is 1.33 fold enrichment (6-mer frequency, TF over GST control); in test [2], 1.31 fold enrichment (6-mer frequency, TF over GST control); in [3] it was 1.33 fold enrichment (6-mer frequency, TF over GST control); in test [4] it was 1.24 fold enrichment (6-mer frequency, TF over GST control); in test [5] it was 1.3 fold enrichment (6-mer frequency, TF over GST control); in test [6], 1.35 fold enrichment (6-mer frequency, TF over GST control). The binding signal in [7] was 1.25 fold enrichment (6-mer frequency, TF over GST control); in test [8], 1.27 fold enrichment (6-mer frequency, TF over GST control); in test [9] it was 1.29 fold enrichment (6-mer frequency, TF over GST control).
